{"source": "PubChem BioAssay (EPA / NIEHS)", "note": "A structure can be active in one record and inactive in another. Calls of active or inactive are those of the source. How the source made its calls: active means hit-call score of the fitted dose curve at least 0.9, where 1 is the maximum; inactive means score below 0.9.", "data": [{"test": "ATG_AP_1_CIS: Attagene CIS-FACTORIAL HepG2 Assay for human Activator Protein 1 (AP-1) (AID 2282931)", "details": "HepG2 Attagene cis-factorial AP-1 reporter mRNA; actives raise or lower the signal", "protocol": "ATG_CIS is a cell-based, multiplexed-readout assay that uses HepG2, a human liver cell line, with measurements taken at 24 hours after chemical dosing in a 24-well plate.ATG_AP_1_CIS is one of 52 assay component(s) measured or calculated from the ATG_CIS assay. It is designed to make measurements of mRNA induction, a form of inducible reporter, as detected with fluorescence intensity signals by Reverse transcription polymerase chain reaction (RT-PCR) and Capillary electrophoresis technology.Data from the assay component ATG_AP_1_CIS was analyzed into 1 assay endpoint. This assay endpoint, ATG_AP_1_CIS, was analyzed with bidirectional fitting relative to DMSO as the negative control and baseline of activity. Using a type of inducible reporter, measures of mRNA for gain or loss-of-signal activity can be used to understand the reporter gene at the transcription factor-level as they relate to the gene FOS and JUN. Furthermore, this assay endpoint can be referred to as a primary readout, because this assay has produced multiple assay endpoints where this one serves a reporter gene function. To generalize the intended target to other relatable targets, this assay endpoint is annotated to the dna binding intended target family, where the subfamily is basic leucine zipper.\nHuman liver HepG2 cells are transiently transfected with multiple reporter transcription units (MRTUs) in 6-well plates using FuGene 6 reagent (Roche; 3 ml FuGene/1 mg DNA). The MRTU constructs are regulated by a cis-regulating element (promoter). […] A major difference between the CIS and TRANS system is that in CIS activities of endogenous TFs are measured, whereas the TRANS assay evaluates changes in activities of exogenous, chimeric NR-Gal4 proteins. […] At the end of 24 hour incubation, total RNA was isolated using TriZol reagent (Invitrogen). The isolated RNA is then reverse-transcribed using oligo(dT) primer and Mo-MLV reverse transcriptase (Invitrogen) with DNAse I (Ambion) treatment for 30 min. The one-tenth of the produced cDNA was amplified by PCR using Taq DNA polymerase (Invitrogen) and two reporter sequence-specific primers. The PCR products were fluorescently labeled by primer extension with 6-arboxyfluorescein (6-FAM) 5'-labeled reporter sequence-specific primer (2 min at 95 C, 20 s at 68 C and 10 min at 72 C) and these products were digested with 5U of HpaI (New England Biolabs) for 2h at 37 C. The fragments were purified using Qiaquick PCR columns (Qiagen), analyzed on an ABI 3130xL genetic analyzer (Applied Biosystems) with peak positions identified by using a set of X-rhodamine (ROX)-labeled MapMarker1000 molecular weight standards (BioVentures). The raw capillary electrophoresis data was processed using Attagraph software (Attagene).", "values": [{"compound": "COC(=O)c1cc(Oc2ccc(Cl)cc2Cl)ccc1[N+](=O)[O-]", "outcome": "inactive"}, {"compound": "C#CCOC(=O)/C=C(C)/C=C/CC(C)CCCC(C)C", "note": "(stereo not given)", "AC50": "55.3 µM (active)"}, {"compound": "CCC[N+](CCC)(CCC)CCC", "outcome": "inactive"}, {"compound": "CCCCCCCCBr", "outcome": "inactive"}, {"compound": "O=C(Cc1ccccc1)OCCc1ccccc1", "outcome": "inactive"}, {"compound": "CC(C)[C@@H](Nc1ccc(C(F)(F)F)cc1Cl)C(=O)OC(C#N)c1cccc(Oc2ccccc2)c1", "note": "(stereo not given in full)", "outcome": "inactive"}, {"compound": "Cc1c([N+](=O)[O-])c(C)c([N+](=O)[O-])c(C(C)(C)C)c1[N+](=O)[O-]", "outcome": "inactive"}, {"compound": "Nc1ccc(Br)cc1", "outcome": "inactive"}, {"compound": "O=C1c2ccccc2C(=O)C1C(=O)C(c1ccccc1)c1ccc(Cl)cc1", "note": "(stereo not given)", "AC50": "5.27 µM (active)"}, {"compound": "CCOP(=S)(OCC)SCS(=O)(=O)C(C)(C)C", "outcome": "inactive"}, {"compound": "Nc1ccc(N)cc1", "outcome": "inactive", "AC50": "70.9 µM (active)"}, {"compound": "CCOP(=O)(OCC)OC(=CCl)c1ccc(Cl)cc1Cl", "outcome": "inactive"}, {"compound": "C[C@@H]1O[C@@H](O[C@H]2C[C@@H](O)[C@]3(CO)[C@H]4[C@H](O)C[C@]5(C)[C@@H](C6=CC(=O)OC6)CC[C@]5(O)[C@@H]4CC[C@]3(O)C2)[C@H](O)[C@H](O)[C@H]1O", "AC50": "0.215 µM (active)"}, {"compound": "CC(C)(C)c1ccccc1O", "AC50": "75.5 µM (active)"}, {"compound": "CCOc1cc(C=O)ccc1O", "outcome": "inactive"}, {"compound": "ClCCCCl", "outcome": "inactive"}, {"compound": "Nc1nc(N)nc(Cl)n1", "outcome": "inactive"}, {"compound": "Cc1ccc(CCl)cc1", "outcome": "inactive"}, {"compound": "Cc1ccc(OP(=O)(Oc2ccc(C)cc2C)Oc2ccc(C)cc2C)c(C)c1", "outcome": "inactive"}, {"compound": "O=C(O)C1(c2ccc3c(c2)OC[C@H](Cc2ccc(-c4ccccc4)cc2)[C@H]3O)CCCC1", "AC50": "19.7 µM (active)"}, {"compound": "O=C(CCl)NCO", "outcome": "inactive"}, {"compound": "CN(C)c1ccc(N=O)cc1", "outcome": "inactive"}, {"compound": "CCOP(=S)(OCC)Oc1ccc(Cl)cc1Cl", "outcome": "inactive"}, {"compound": "N#Cc1ccccc1N", "outcome": "inactive"}, {"compound": "CN(C)C(=S)S", "AC50": "25.9 µM (active)"}, {"compound": "O=C(O)COc1cc(Cl)c(Cl)cc1Cl", "outcome": "inactive"}, {"compound": "COc1ccccc1N", "outcome": "inactive"}, {"compound": "CC1CC(=O)O1", "note": "(stereo not given)", "outcome": "inactive"}, {"compound": "Oc1cccc(-c2ccccc2)c1", "AC50": "65.1 µM (active)"}, {"compound": "Clc1ccc(C(Cl)(Cl)Cl)cn1", "outcome": "inactive"}, {"compound": "Cc1ccccc1OP(=O)(Oc1ccccc1C)Oc1ccccc1C", "AC50": "17.5 µM (active)"}, {"compound": "CC(C=O)Cc1ccc2c(c1)OCO2", "note": "(stereo not given)", "outcome": "inactive"}, {"compound": "Brc1c(Br)c(Br)c(Oc2c(Br)c(Br)c(Br)c(Br)c2Br)c(Br)c1Br", "outcome": "inactive"}, {"compound": "CCCCN(CCCCO)N=O", "outcome": "inactive"}, {"compound": "CCCSP(=S)(OCC)Oc1ccc(SC)cc1", "note": "(stereo not given)", "outcome": "inactive"}, {"compound": "O=C(O)CC(O)(CC(=O)O)C(=O)O", "outcome": "inactive"}, {"compound": "CCOC(=O)CCN(SN(C)C(=O)Oc1cccc2c1OC(C)(C)C2)C(C)C", "AC50": "151 µM (active)"}, {"compound": "ClCCN1CCOCC1", "outcome": "inactive"}, {"compound": "O=[N+]([O-])c1cc([As](=O)(O)O)ccc1O", "outcome": "inactive"}]}]}
